# From PubChem BioAssay
# GPT2 inhibitor – GPT2 alanine aminotransferase inhibition; Potency, µM (highest dose often 57.7 µM), for the others: at the top dose activity change, negative = inhibition, actives largely listed as inhibitors; AID 1671188; hit rate 0.25% among 100,000; Recombinant GPT2, coupled pyruvate oxidase/HRP Amplex Red fluorescence; Q8TD30; also: nearly all actives have a fitted effect of over 60% in size
#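 Fluorescence of coupled pyruvate oxidase/HRP/Amplex Red system (50uM Amplex, 30 min, dark) reports pyruvate formed by GPT2. Enzyme reaction: 10ng/uL GPT2, 2mM L-alanine, 250uM a-KG, 30 min room temperature, pH 7.5; 50uM AOA control.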
# NPR1 antag – human Npr1 receptor antagonism. P16066. HEK293 hNpr1 GloSensor cGMP, ANP-stimulated luminescence. Potency, µM (top dose mostly 46.3 µM), for inactives: top-dose activity change, negative = inhibition, hits mostly inhibitors. hit rate 1.6% among 76,000. AID 1347048; calls by dose curve; also: nearly all actives have a fitted effect of over 60% in size
# Target sequence (P16066 whole entry, looked up): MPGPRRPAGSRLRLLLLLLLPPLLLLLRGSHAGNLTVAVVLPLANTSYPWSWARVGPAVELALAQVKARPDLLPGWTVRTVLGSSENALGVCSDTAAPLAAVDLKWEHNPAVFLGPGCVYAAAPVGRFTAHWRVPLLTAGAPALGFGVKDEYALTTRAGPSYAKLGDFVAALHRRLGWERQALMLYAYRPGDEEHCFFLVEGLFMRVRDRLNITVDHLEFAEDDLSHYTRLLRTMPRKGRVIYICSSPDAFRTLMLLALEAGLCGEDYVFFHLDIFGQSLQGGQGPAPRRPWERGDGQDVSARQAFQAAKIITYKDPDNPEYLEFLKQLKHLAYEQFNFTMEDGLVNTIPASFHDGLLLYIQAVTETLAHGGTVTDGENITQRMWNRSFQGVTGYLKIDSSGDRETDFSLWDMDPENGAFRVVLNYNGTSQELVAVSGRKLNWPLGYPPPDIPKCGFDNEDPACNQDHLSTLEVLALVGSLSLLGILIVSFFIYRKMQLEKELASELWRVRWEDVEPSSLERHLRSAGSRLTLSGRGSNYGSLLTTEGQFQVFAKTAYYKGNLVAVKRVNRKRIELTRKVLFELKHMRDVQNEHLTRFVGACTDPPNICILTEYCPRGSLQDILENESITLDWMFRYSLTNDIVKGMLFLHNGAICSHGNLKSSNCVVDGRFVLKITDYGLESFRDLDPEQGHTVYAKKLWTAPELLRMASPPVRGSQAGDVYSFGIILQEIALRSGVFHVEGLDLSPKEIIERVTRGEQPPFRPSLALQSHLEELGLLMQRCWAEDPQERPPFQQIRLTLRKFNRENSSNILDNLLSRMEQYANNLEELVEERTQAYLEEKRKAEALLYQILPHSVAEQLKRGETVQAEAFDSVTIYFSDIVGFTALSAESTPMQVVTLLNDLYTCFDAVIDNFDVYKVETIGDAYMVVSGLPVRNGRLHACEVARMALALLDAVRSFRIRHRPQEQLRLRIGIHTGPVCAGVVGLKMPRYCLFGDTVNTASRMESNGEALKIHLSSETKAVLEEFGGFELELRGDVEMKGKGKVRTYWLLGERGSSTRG
#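 Compound pre-incubated 30 min at room temperature on GloSensor-loaded HEK293 cells stably carrying hNpr1 and the pGS-40F cGMP biosensor. Stimulation uses hNppA at 0.1 nM final; luminescence is taken at baseline and 20 min post-agonist.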
# NIH3T3 tox – NIH 3T3 cell cytotoxicity; Potency, µM (doses to about 96.7 µM), inactives show at the highest dose activity change, negative = cytotoxicity, most hits filed as inhibitors; hit rate 4.3% among 94,000; NIH 3T3 viability, CellTiter-Glo ATP luminescence, 48-72 h; also: nearly all actives have a fitted effect of over 55% in size
#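 Luminescent ATP readout (CellTiter-Glo, 10 min RT) after 48 or 72 hr compound exposure of NIH 3T3 cells seeded at 400 cells/well in 1536-well format; quantitative HTS.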
# HEK cytotox – kills HEK 293 cells | HEK 293 viability, ATP luminescence (CellTiter-Glo), 48-72 h | hit rate 6.6% among 94,000 | Potency, µM (series often up to 115 µM), inactives show at the highest dose activity change, negative = cytotoxicity, actives largely listed as inhibitors; also: nearly all actives have a fitted effect of over 60% in size
#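 HEK 293 cells at 250 cells/well were exposed to compounds by pintool transfer for 48 or 72 hr at 37 degree Celsius, 5% CO2. Viability was read as ATP-coupled luminescence with CellTiter-Glo after 10 min at room temperature.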
# FLuc inh – Photinus pyralis luciferase inhibition. hit rate 2.5% among 76,000. purified P. pyralis luciferase, luminescence, biochemical. Potency, µM (top dose mostly 115 µM), actives largely listed as inhibitors. AID 1347043. P08659; also: nearly all actives have a fitted effect of over 65% in size
#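 Biochemical qHTS: compound (6-point titration) added to 10uM D-luciferin plus 10uM ATP in Tris acetate pH 7.5 buffer with Mg, Tween-20 and BSA, then purified enzyme at 10nM; light output imaged.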
# Numbers without * were called inactive; i = inactive; ? = inconclusive; / = not tested or not shown; ! = a repeat was not active; [ ] = dose if it differs, or a comment. A selection: hits, their analogues and other compounds. The true share with any hit is near 10%. Unless noted, calls follow the shape of the dose curve; as a rule, active = well fitted curve in the direction sought with a large enough effect; inconclusive = small, poorly fitted or top-dose-only effect, or another doubt; inactive = no such curve, though single readings can be large; an effect the other way counts as inactive or inconclusive. % is scaled to controls: 0 for no effect and ±100 for the full control effect; potency is read from the fitted curve at half-maximal effect.
SMILES,GPT2 inhibitor,NPR1 antag,NIH3T3 tox,HEK cytotox,FLuc inh
O=C(NCCCc1ccccc1)C1CCN(c2nccc(Nc3ccccc3F)n2)CC1,i,/,?,35.5µM*,/
Cc1ccc(C(=O)N2CCCN(c3ccc4nnc(C)n4n3)CC2)cc1,/,/,-23.6%,-0.2%,/
COc1ccc(CN2C(=O)[C@@H]3C[C@@H](CN3Cc3ccccc3Cl)Oc3ccccc32)cc1,-4.8%,-12.0%,44.7µM*,39.8µM*,i
O=C1NC2(CCN(C(=O)c3ccccn3)CC2)Oc2ccccc21,i,0.0%[70.6 µM],1.1%[138 µM],-5.2%[172 µM],i
COc1ccc(CN2CCOc3nc(-c4cccc(N(C)C)c4)ncc3C2=O)cc1,-6.6%[88.5 µM],-1.6%[70.6 µM],?,?,i
O=C(Nc1ccc(Cl)cc1)N1CCC(C(=O)N2CCC(N3CCOC3=O)CC2)CC1,i,/,-24.0%,-6.2%,/
Oc1cccc(Nc2cnc3ccc(-c4ccc(F)cc4)nn23)c1,-15.8%[88.5 µM],-17.7%[70.6 µM],?,?,20µM*
CCn1ccc(C(=O)NC2CCCN(c3cc(-c4ccc(Cl)cc4)[nH]n3)C2)n1 (configuration not stated),0.4%,-15.3%,?,?,35.5µM*
Cn1ncc2c(N3CCN(S(N)(=O)=O)CC3)nc(C3CCCC3)nc21,i,-1.6%,39.8µM*,-25.4%,i
CN(CC1CCN(CCc2ccc(F)cc2)CC1)C1CCC1,i,2.8%,-31.0%,?,i
COc1ccc(C(=O)NCCn2cccc2-c2nc(-c3ccccc3)no2)cc1F,1.4%,-15.6%,-19.6%,-1.8%,i
Cc1ccccc1Cn1cc(-c2ccncc2)cc1C(=O)N(C)Cc1ccco1,i,-30.5%,?,?,i
Cc1cccc(OCC(=O)NCCn2cccc2-c2nc(-c3ccc4c(c3)OCO4)no2)c1,i,-16.2%,?,?,14.1µM*
CCCc1noc(-c2cccn3c(CNC(=O)c4ccc(C(C)(C)C)cc4)nnc23)n1,i,-4.9%,39.8µM*,?,i
NC(=O)c1cccc(CN2CCC3(Cc4ccccc4N(C(=O)C4CCCC4)C3)C2)c1 (configuration not stated),-9.8%,/,-29.3%,79.4µM*,/
CN(Cc1cccc2ccccc12)C(=O)c1cc(CN2CCOCC2)on1,-19.1%,-1.8%,0.3%,4.1%,i
O=C(CN1Cc2nc(Nc3ccc(C(F)(F)F)cc3)ccc2OCC1=O)N1CCCC1,3.8%[88.5 µM],-16.3%[70.6 µM],50.1µM*,79.4µM*,i
O=C(COc1ccc(F)cc1)N1CCC(N2C(=O)C3(CCCC3)C2c2ccccc2)CC1 (configuration not stated),-1.4%,/,?,?,/
CC(C)CC(=O)N1CCCC(c2noc(COc3ccccc3)n2)C1 (configuration not stated),-9.0%,-3.4%,?,?,i
Cc1nn(-c2ccccc2)c2c1C(C1CC1)N(C1CCN(C(=O)c3cccc(Cl)c3)CC1)C2=O (configuration not stated),/,/,-26.9%,?,/
COc1ccc(Nc2ccnc(N3CCCC(C(=O)N4CCCC(C)C4)C3)n2)cc1 (configuration not stated),-8.2%,/,44.7µM*,?,/
COc1cc(-c2onc(C)c2C(=O)NCCC(c2ccccc2)c2ccccc2)cc(OC)c1OC,-10.0%,-21.1%,?,35.5µM*,i
CC(=O)NC[C@H]1O[C@H](Cc2cc(-c3ccc(F)cc3)on2)CC[C@@H]1O,i,?,-7.3%[138 µM],-17.3%[172 µM],?
Cc1nn(-c2ccc(C(F)(F)F)cc2)c(C)c1[C@@H]1C=C[C@@H](NC(=O)CCC(=O)O)C1,-1.8%[88.5 µM],0.4%[70.6 µM],?,?,?
Fc1cccc(-c2cc3c(cn2)CN(Cc2ccncc2)CCN3)c1,-4.2%[88.5 µM],-23.3%[70.6 µM],-23.3%[138 µM],?,39.8µM*
SMILES,GPT2 inhibitor,NPR1 antag,NIH3T3 tox,HEK cytotox,FLuc inh
Cc1cc2cc(-c3c(C)noc3C)nc(Nc3ccccc3)c2o1,-7.6%[88.5 µM],-7.8%[70.6 µM],31.6µM*,?,i
O=C(CCc1c[nH]c2ccccc12)NC1CCCc2c1[nH]c1ccc(F)cc21 (configuration not stated),0.1%,3.5%,39.8µM*,?,i
O=C(NCc1ccccc1Cn1cccn1)c1ccc2cccc(F)c2n1,-1.4%,2.3%,?,?,i
NC[C@H](O)c1ccc(O)c(O)c1,10µM*!,/,/,/,/
COc1cccc(-c2ccc(CN)cc2)c1,-4.1%[88.5 µM],/,?,-28.7%[172 µM],/
COc1ccc(F)cc1-c1cccc(C(=O)NCCNC(=O)c2ccccc2F)c1,i,/,?,39.8µM*,/
Cc1ncsc1CN1CCCCC1c1nc(CCOCC2CC2)no1 (configuration not stated),i,?,-35.6%,?,i
Cc1ccc([S+](=O)([O-])NC[C@@H]2CC[C@H]3C[C@@H]2C3(C)C)cc1,i,?,?,?,i
O=C(NCC1CNCCOC1)c1ccc2nc(-c3ccc(F)cc3)cn2c1 (configuration not stated),-4.7%,-5.8%,?,?,?
CCCN(C)c1nccnc1OC1CCN(C(=O)C2CCCCC2)C1 (configuration not stated),-23.2%,-10.8%,-41.8%,?,?
O=C(Nc1cccc(C(F)(F)F)c1)N[C@H]1[C@H](O)[C@@H](Oc2ccccc2)[C@@H]2OC[C@H]1O2,?,-28.1%[70.6 µM],79.4µM*,?,i
COc1ccc(-c2ccccc2C(=O)NCc2ccccn2)nn1,/,/,-7.4%[138 µM],i,/
COc1cccc(N2C(=O)NC(=NC3CCCCC3)C23CCN(C(=O)c2ccc(C)cc2)CC3)c1,i,/,?,-4.6%,/
CC1(C(=O)NCc2ccccc2)CN(Cc2ccccc2)Cc2ccc(N3CCOCC3)nc21 (configuration not stated),1.3%,-19.1%,?,50.1µM*,i
O=C(NN1CCCC1)NS(=O)(=O)c1ccc(Cl)cc1,-16.8%,/,/,/,/
CC(C)NCC(O)c1ccc(O)c(O)c1 (configuration not stated),17.2µM*!,/,/,/,/
CS(=O)(=O)Nc1ccc(C2(C(=O)NCc3ccc(F)cc3)CCCCC2)cc1,-5.5%,2.7%,-12.5%,-7.7%,i
O=C(NC1CC1)[C@@H]1C[C@H](Oc2cccnc2)CN1C(=O)c1cc2ccccc2[nH]1,i,/,-7.8%,i,/
COc1ccc2c(c1)C(COCc1ccc(C(=O)O)cc1)=CC(C)(C)O2,/,/,?,-2.8%,/
COCCN1Cc2nc(Nc3ccc(F)c(Cl)c3)ccc2OCC1=O,-8.2%[88.5 µM],-1.6%[70.6 µM],?,100µM*,i
CNC(=O)N1CCC2(CC1)CC(N(Cc1ccc(F)cc1)C1CC1)CCO2 (configuration not stated),3.3%,-1.5%,-6.6%,-19.7%,i
CC1(C)Cc2c(cnn2-c2ccc(F)cc2)C(NC(=O)c2cc(C3CC3)[nH]n2)C1 (configuration not stated),-4.0%[11.5 µM],-15.3%,?,79.4µM*,i
COc1cccc(NC(=O)c2cnc3c(c2)N([S+](=O)([O-])c2cccnc2)CCC3)c1,1.9%[88.5 µM],0.2%[70.6 µM],?,-22.4%[172 µM],i
